Screening results (PubChem BioAssay)
The entries come from a sample that favours hits as a whole.
TRb SRC2 PPI = qHTS for Inhibitors of the Interaction of Thyroid Hormone Receptor and Steroid Receptor Coregulator 2 | Thyroid hormone receptor beta (Homo sapiens), P10828 | TRbeta-SRC2 peptide binding, fluorescence polarization; receptor liganded with 1 µM T3 | Potency, µM (titrated, usually from 106 µM), without a hit: top-dose activity change, negative = inhibition, hits mostly inhibitors | 0.065% of 280,000 active | AID 1469, 2008; active = well fitted inhibition curve with a large enough effect; inconclusive = small, poorly fitted or top-dose-only effect, or effect the other way;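 also: plate controls were bound peptide for no effect and peptide without receptor for full effect; nearly all actives have a fitted effect of over 50% in size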
Target sequence (P10828 whole entry, looked up): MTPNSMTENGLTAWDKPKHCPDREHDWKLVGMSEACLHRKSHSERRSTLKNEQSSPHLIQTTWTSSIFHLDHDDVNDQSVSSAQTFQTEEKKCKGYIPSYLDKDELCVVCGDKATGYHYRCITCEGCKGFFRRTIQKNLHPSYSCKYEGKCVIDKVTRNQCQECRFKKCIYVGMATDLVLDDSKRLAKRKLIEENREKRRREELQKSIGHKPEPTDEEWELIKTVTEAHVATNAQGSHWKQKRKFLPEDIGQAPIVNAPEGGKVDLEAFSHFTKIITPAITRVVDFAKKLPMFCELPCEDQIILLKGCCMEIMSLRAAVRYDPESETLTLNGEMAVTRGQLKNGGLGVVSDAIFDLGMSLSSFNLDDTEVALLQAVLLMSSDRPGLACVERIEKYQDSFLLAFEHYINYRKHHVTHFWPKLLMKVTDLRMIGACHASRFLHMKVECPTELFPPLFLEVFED
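Binding of a 20-amino-acid Texas Red SRC2 peptide (20 nM) to TRb ligand-binding domain (0.6 uM) with agonist T3 at 1 uM was followed by fluorescence polarization after a 5 hr room-temperature incubation.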
ERG Ets-DNA blk = qHTS for Small Molecule Inhibitors of the ERG Ets/DNA interaction. Transcriptional regulator ERG (Homo sapiens), P11308. fluorescence polarization, His-ERG Ets domain / labelled DNA. Potency, µM (doses to about 76.9 µM), for inactives: top-dose FP activity, negative = inhibition, hits mostly inhibitors. 0.028% of 370,000 active. AID 624246, 2012; active = well fitted inhibition curve with a large enough effect in the polarisation, with a control signal flat; inconclusive = small, poorly fitted or top-dose-only effect, or effect the other way, or a change in a side signal; inactive = no such curve, though single readings can be large or run the other way; the % refers to the polarisation;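 also: polarization taken with two DNA probes labelled with fluorescein and Texas red; % of control where 0% means no effect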
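His-tagged ERG Ets domain (1 uM in the protein solution; 300mM KCl, 50mM Tris-HCl, 1mM EDTA, 1mM DTT, pH 7.5) received compound, then a probe mix of 5 nM fluorescein-DNA and 100nM Texas-615-DNA. Fluorescence polarization was read for both dyes.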
TR SRC2 fluor cs = Total Fluorescence Counterscreen for Inhibitors of the Interaction of Thyroid Hormone Receptor and Steroid Receptor Coregulator 2; TRb/SRC2 Texas Red total fluorescence interference; 0.29% of 280,000 active; Potency, µM (top dose mostly 106 µM), inactives show top-dose fluorescence change, negative = quenching; active = well fitted curve in either direction with a large enough effect; inconclusive = small, poorly fitted or top-dose-only effect; also: % is scaled to controls: 0 for no effect and ±100 for the full control effect
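Human TRβ ligand-binding domain (0.6 uM) and Texas Red SRC2 peptide (20 nM) in Tris buffer with 1 uM T3 and 5% DMSO were incubated with pinned compound for 5 hr at ambient temperature. Total fluorescence was computed as S + 2P (555/632 nm).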
* marks the source's active call; other numbers are inactive results; ? = inconclusive; · = no result given; [ ] = another dose, or the depositor's remark. Potency is read from the fitted curve at half-maximal effect.

SMILES	TRb SRC2 PPI	ERG Ets-DNA blk	TR SRC2 fluor cs
Cc1ccc(S(=O)(=O)Cc2ccc(C(=O)N3CCN(c4cccc(Cl)c4)CC3)o2)cc1	4%	0%	-2%
Cc1cc(O)c(C=O)c2c1C(=O)Oc1c(CO)c(O)c3c(c1O2)C(O)OC3=O (stereo not given)	?	-18%	11µM*[quencher]
C/C(=N\Nc1ccc([N+](=O)[O-])cc1)c1ccc(N)cc1	-27%[53 µM]	·	0.32µM*[quencher]
CCCCCCCCCCO	3%[5.17e+03 µM]	·	0%[5.17e+03 µM]
CC1=CC(=O)CC(C)(C)C1	-2%[201 µM]	·	-3%[201 µM]
CCn1c(C)c(C2=CCN(S(=O)(=O)c3ccc(C)cc3)CC2)c2ccccc21	-5%	8%	0%
COc1ccc(CNCc2ccc3c(c2)n(C)c(=O)n3C)cc1	-8%	-3%	1%
CCn1c(CSc2nccn2C)nc2cc(C(=O)O)ccc21	?	?	13µM*[fluorescent]
CCCN(CCC)CCCNC(=O)c1nn(C)c2c1CS(=O)(=O)c1ccccc1-2	-17%	3%	50µM*[quencher]
CC1(C)Cc2c(c(-c3ccco3)[nH]c(=O)c2C#N)CS1	45µM*	-17%	?
CCc1nn2c(-c3ccccc3OC)ccnc2c1-c1ccc(F)cc1	-9%	0%	8.9µM*[quencher]
CC(=O)Nc1cc2c(cc1C(=O)c1ccccc1)OCCO2	7%	-9%	1%
CCOC(=O)CNC(=O)O[C@@H]1C(=O)c2cc(OC)ccc2O[C@H]1c1ccc(OC)c(Br)c1	9%	·	0%
COc1cccc(NC(=O)CC(C)S(=O)(=O)c2ccc3c(c2)NC(=O)CO3)c1 (stereo not given)	-11%	1%	20µM*[quencher]
O=c1n(Cc2ccc([N+](=O)[O-])cc2)c2ccccc2c2nc(-c3ccccc3)nn12	-21%	5%	100µM*[quencher]
Cc1cccc(Cc2c(C)nc3c(-c4ccccc4)c(C)[nH]n3c2=O)c1	-6%	3%	8.9µM*[quencher]
Cc1cc(C)cc(OCC(=O)NCC2(N3CCOCC3)CCCCC2)c1	-2%	3%	6%
O=C(NCC(c1cccnc1)N1CCc2ccccc2C1)C(=O)Nc1ccc(F)cc1F (stereo not given)	?	3%	2.8µM*[quencher]
O=C(COc1ccccc1)NC(=S)Nc1cccc([N+](=O)[O-])c1	?	-1%	0.89µM*[quencher]
CC(COc1ccc(C(C)(C)C)cc1)OS(=O)OCCCl (stereo not given)	-1%[201 µM]	·	0%[201 µM]
CCOC(=O)c1c(C)oc2ccc(NS(=O)(=O)c3ccc(C(=O)O)cc3)cc12	0%	15%	-2%
CCOC(=O)C1=NN(c2ccc(Cl)cc2Cl)C(C)(C(=O)OCC)C1 (stereo not given)	5%[201 µM]	·	-2%[201 µM]
O=C(NCCc1csc(-c2ccc(F)cc2)n1)c1cccs1	-3%	2%	-3%
Cc1ccc(Cl)cc1N1CCN(C(=O)c2ccc(CS(=O)(=O)c3ccc(Br)cc3)o2)CC1	-7%	9%	1000µM*[quencher]
CCOC(=O)c1ccc(NC(=O)c2c(C)oc3nc(C)nc(N4CCCC4)c23)cc1	-8%	0%	2%
SMILES	TRb SRC2 PPI	ERG Ets-DNA blk	TR SRC2 fluor cs
CCOc1ccc(N2CC(c3nc4ccccc4n3CCCOc3ccccc3OC)CC2=O)cc1 (stereo not given)	-6%	-2%	71µM*[quencher]
CCCCCCCC/C=C\CCCCCCCC(=O)OC	7%[201 µM]	·	0%[201 µM]
COc1ccc(C(=O)Nc2ccc(N3CCOCC3)cc2)cc1OC	-4%	-2%	0%
COc1ccccc1N1CCN(C(=O)c2nn(-c3ccc(C)cc3)c(=O)n(C)c2=O)CC1	10%	1%	-3%
CN(C)Cc1cc(CN(C)C)c(O)c(CN(C)C)c1	5%[201 µM]	·	-3%[201 µM]
Nc1ccccc1C(=O)/C=C/c1ccccc1	0%	·	-2%
COc1ccc(CCn2c(O)cc3nn(-c4nc5ccccc5s4)c(=O)c-3c2C)cc1	?	-1%	22µM*[quencher]
Cn1nc(-c2ccc(OCC(=O)Nc3cccc(C(F)(F)F)c3)cc2)c2ccccc2c1=O	-1%	2%	-7%
CCOC(=O)c1cnc2c(C)cc(C)cc2c1Nc1ccc(S(=O)(=O)Nc2ncccn2)cc1	-13%[53 µM]	-1%	35µM*[quencher]
CCCCCCCCCCCC(=O)N(C)CC(=O)O	-1%[201 µM]	·	-1%[201 µM]
Nc1cc(S(=O)(=O)O)cc2ccc(S(=O)(=O)O)cc12	·	-24%	·
CC(C)NC(=O)c1ccccc1NS(=O)(=O)c1ccc(Br)s1	·	-7%	·
CCc1ccc(-n2nc(C)c3c(C)cc(=O)n(CC(=O)Nc4ccccc4C(=O)OC)c32)cc1	-9%	-6%	-4%
C=CCCCCCCCCCCCC	3%[201 µM]	·	-4%[201 µM]
Cc1cccc(-c2nc3scc(CCNC(=O)c4ccccc4Cl)n3n2)c1	-7%	-2%	-2%
CC(=O)Nc1ccc(-c2csc(NC(=O)C3CC(=O)N(c4ccc5c(c4)OCCO5)C3)n2)cc1 (stereo not given)	-1%	22µM*	-3%
COc1ccc(N2CCN(C(CNC(=O)C(=O)NCc3ccc(C)cc3)c3cccnc3)CC2)cc1 (stereo not given)	1%	-6%	6%
CCOc1ccc(-c2nc3ccc(-c4nc5ccc(N6CCN(C)CC6)cc5[nH]4)cc3[nH]2)cc1	-7%	·	-30%
Cc1ccc(S(=O)(=O)NCc2ccc3c(c2)cc(C)n3C)cc1	?	7.1µM*	45µM*[fluorescent]
Cc1cc(O)ccc1N=Cc1c(C(F)(F)F)[nH][nH]c1=O	6.3µM*	6.3µM*	32µM*[fluorescent]
O=c1[nH]c2ccc(NCc3ccc(-c4ccccc4)o3)cc2[nH]1	-9%	7%	-1%
Cc1ccccc1Nc1nnc(-c2ccc(C)c(S(=O)(=O)N3CCOCC3)c2)c2ccccc12	-5%	-6%	3%
CCOC(=O)COc1ccc([N+](=O)[O-])cc1-c1ccnc2cc(-c3ccc(C)cc3)nn12	2%	7%	-16%
COCCCNC1=C(Cl)C(=O)c2ccccc2C1=O	-6%	7%	-3%
COc1ccc(-n2c(=O)c3ccccc3n(CC(=O)NCCc3ccccc3)c2=O)c(OC)c1	-3%	0%	-1%
SMILES	TRb SRC2 PPI	ERG Ets-DNA blk	TR SRC2 fluor cs
O=C(N/N=C1/C[C@@H](O)[C@@H](O)[C@@H]2[C@@H]3C(=O)N(C4CCCCC4)C(=O)[C@H]3CC[C@@H]12)OCc1ccccc1	2%[11.2 µM]	·	0%[11.2 µM]
O=C(CCOc1ccccc1)Nc1cccc([N+](=O)[O-])c1	-7%	-11%	3%
COc1ccc(Cl)cc1NC(=O)N1CCC(CN2CCc3ccccc3C2)CC1	-26%	-3%	56µM*[quencher]
CCOCCCNC(=O)Cn1nc(CC)n2c(cc3c(OC)cccc32)c1=O	3%	0%	4%
Cc1ccc(-c2cc3nccc(-c4cc([N+](=O)[O-])ccc4O)n3n2)cc1	-6%	12%	45µM*[quencher]
CCN(CC)c1cc2c(cc1F)c(=O)c(S(=O)(=O)c1ccc(OC)cc1)cn2Cc1ccccc1	-25%	-1%	112µM*[quencher]
CCOc1ccc(S(=O)(=O)Nc2ccc(-c3ccc(OC)nn3)cc2)cc1	-6%	-1%	-3%
